“And” between values parts separate entries of the source, which are not always exact repeats. Equal values may be shown once. Records with an inconclusive call do not appear. Some compounds were tested as several samples or in several runs, with calls that do not always agree. The source made the active and inactive calls. The calls were made as follows, unless noted: active = hit-call score of the fitted dose curve at least 0.9, where 1 is the maximum; inconclusive = response in the unintended direction; inactive = score below 0.9.
Assays:
[1] = molecular target: zebrafish Thyroid Hormone Receptor beta (TRb), thrb (gene 30607) (UniProt Q9PVE4); experiment: ATG_zfTRb_XSP2: Attagene TRANS-FACTORIAL Multi-Species (XSP1) HepG2 Assay for zebrafish Thyroid Hormone Receptor beta (TRb) (AID 2283836);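 as to AC50: potency for induction of reporter signal above DMSO so agonist direction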
Outline: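 Reporter transcripts were measured by RT-PCR with fluorescent primer extension and capillary electrophoresis, 24 h after chemical dosing of transiently transfected HepG2 cells. Activity was scored as upward signal versus DMSO baseline.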

[2] = molecular target: human Thyroid hormone Receptor alpha (TRa), THRA (gene 7067) (UniProt P10827); experiment: ATG_hTRa_XSP2: Attagene TRANS-FACTORIAL Multi-Species (XSP2) HepG2 Assay for human Thyroid hormone Receptor alpha (TRa) (AID 2283838)
Outline: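 Gain-of-signal in reporter mRNA, relative to DMSO, after 24 h dosing of transfected HepG2; quantitation by RT-PCR fragment analysis on capillary electrophoresis.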

[3] = molecular target: frog Thyroid hormone Receptor alpha (TRa), thra-a (gene 397942) (UniProt P15204); experiment: ATG_frTRa_XSP2: Attagene TRANS-FACTORIAL Multi-Species (XSP2) HepG2 Assay for frog Thyroid hormone Receptor alpha (TRa) (AID 2283839);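 as to AC50: AC50 reflects induction of frog TRa-driven reporter mRNA above DMSO baseline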
Outline: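 HepG2 cells transiently transfected with multiplexed GAL4-UAS reporter units expressing chimeric frog TRα-Gal4; reporter mRNA read 24 h after dosing by RT-PCR, FAM-labelled primer extension, HpaI digest and capillary electrophoresis. Gain of signal fitted versus DMSO.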

[4] = molecular target: human Thyroid hormone Receptor beta (TRb), THRB (gene 7068) (UniProt P10828); experiment: ATG_hTRb_XSP2: Attagene TRANS-FACTORIAL Multi-Species (XSP2) HepG2 Assay for human Thyroid hormone Receptor beta (TRb) (AID 2283840);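 also: actives raise reporter mRNA so potency reflects agonist-like gain of signal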
Outline: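 HepG2 cells were transiently transfected with GAL4-UAS multiplexed reporter units expressing chimeric NR-Gal4 proteins, dosed 24 h; reporter mRNA was quantified by RT-PCR, fluorescent labeling, HpaI digestion and capillary electrophoresis, fitted for gain of signal versus DMSO.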

PGR (gene 5241) [5] = molecular target: PGR (gene 5241) (UniProt P06401); experiment: TOX21_PR_BLA_Followup_Agonist_ratio: Tox21 HEK293 Progesterone Receptor (PR) Agonism Beta-lactamase Follow-Up Assay, Ratio (AID 2283933)
Outline: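 Read-out: ratio of cleaved (ch2) to uncleaved (ch1) beta-lactamase substrate fluorescence, gain-of-signal relative to DMSO baseline. Cells: PR-UAS-bla HEK293T, 2% charcoal-stripped FBS; compound exposure 16 hr, 37C; substrate 2 hr, RT.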

PGR (gene 5241) [6] = molecular target: PGR (gene 5241) (UniProt P06401); experiment: TOX21_PR_BLA_Followup_Antagonist_ratio: Tox21 HEK293 Progesterone Receptor (PR) Antagonism Beta-lactamase Follow-Up Assay, Ratio (AID 2283934)
Outline: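 Read-out: blue/green beta-lactamase FRET ratio (cleaved ch2 over uncleaved ch1), fitted relative to DMSO baseline. Cells: PR-UAS-bla HEK293T, GAL4-UAS reporter, stimulated with 1 nM R5020 final; 16 hr compound exposure, 37C.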

[7] = TOX21_PR_BLA_Followup_Agonist_viability: Viability Assessment in the Tox21 HEK293 Progesterone Receptor (PR) Agonism Beta-lactamase Follow-Up Assay (AID 2283935);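 also: signal loss means lower viability so actives are cytotoxic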
Outline: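 Luminescent ATP quantitation (CellTiter-Glo, 30 min, room temperature) in the same wells as the beta-lactamase read, on PR-UAS-bla HEK293T cells exposed to compound for 16 hr at 37C in 2% charcoal-stripped serum.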

[8] = TOX21_PR_BLA_Followup_Antagonist_viability: Viability Assessment in the Tox21 HEK293 Progesterone Receptor (PR) Antagonism Beta-lactamase Follow-Up Assay (AID 2283936);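 also: cells exposed to compound with R5020 agonist for 16 h; hits lower the luminescence signal meaning cytotoxicity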
Outline: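 PR-UAS-bla HEK293T cells in medium with 2% charcoal-stripped FBS were treated with compounds plus R5020 for 16 hr at 37C. After the beta-lactamase read, CellTiter-Glo was added to the same wells and luminescence read after 30 min at room temperature.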

PGR (gene 5241) [9] = molecular target: PGR (gene 5241) (UniProt P06401); experiment: TOX21_PR_LUC_Followup_Agonist: Tox21 HEK293 Progesterone Receptor (PR) Agonism Luciferase Follow-Up Assay (AID 2283937; active = hit-call score of the fitted dose curve at least 0.9, where 1 is the maximum; inactive = score below 0.9)
Outline: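 Luminescence read-out (ONE-Glo, 30 min at room temperature) of PR-driven luciferase in HEK293-PR-A-luc cells after 16 h compound exposure at 37C; gain of signal fitted relative to DMSO baseline.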

PGR (gene 5241) [10] = molecular target: PGR (gene 5241) (UniProt P06401); experiment: TOX21_PR_LUC_Followup_Antagonist: Tox21 HEK293 Progesterone Receptor (PR) Antagonism Luciferase Follow-Up Assay (AID 2283938);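 also: curve fitted upward as signal gain over DMSO baseline despite antagonist label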
Outline: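 HEK293-PR-A-luc cells were precultured 5 days in medium with 10% charcoal-stripped FBS, seeded 3,000/well, then exposed to compounds in DMSO for 16 h at 37C. Luciferase was read by ONE-Glo luminescence after 30 min at room temperature.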

[11] = TOX21_PR_LUC_Followup_Antagonist_viability: Viability Assessment in the Tox21 HEK293 Progesterone Receptor (PR) Antagonism Luciferase Follow-Up Assay (AID 2283940)
Outline: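 Read-out: CellTiter-Glo ATP luminescence, loss of signal taken as reduced viability. Cells: HEK293-PR-A-luc, 3,000/well, 5 h settling, then 16 h compound exposure at 37C, 0% CO2.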

[12] = system: Sodium/Iodide Symporter (NIS), SLC5A5 (gene 6528); experiment: CPHEA_Stoker_NIS_Inhibition_RAIU: CPHEA's Radioactive Iodide Uptake (RAIU) Assay for Sodium/Iodide Symporter (NIS) Inhibition, Stoker and Laws Labs (AID 2283841)
Outline: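 Test chemicals, six concentrations from 0.001 to 100uM in 0.5% DMSO, were co-incubated with carrier-free 125I (final 329pM) on hNIS-HEK293T-EPA monolayers in pH 7.4 HEPES-buffered HBSS. Plates stood 2 hours at room temperature, then were washed cold and counted.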

Measured: AC50

Sequence of zebrafish Thyroid Hormone Receptor beta (TRb), thrb (gene 30607) (Q9PVE4 whole entry, looked up): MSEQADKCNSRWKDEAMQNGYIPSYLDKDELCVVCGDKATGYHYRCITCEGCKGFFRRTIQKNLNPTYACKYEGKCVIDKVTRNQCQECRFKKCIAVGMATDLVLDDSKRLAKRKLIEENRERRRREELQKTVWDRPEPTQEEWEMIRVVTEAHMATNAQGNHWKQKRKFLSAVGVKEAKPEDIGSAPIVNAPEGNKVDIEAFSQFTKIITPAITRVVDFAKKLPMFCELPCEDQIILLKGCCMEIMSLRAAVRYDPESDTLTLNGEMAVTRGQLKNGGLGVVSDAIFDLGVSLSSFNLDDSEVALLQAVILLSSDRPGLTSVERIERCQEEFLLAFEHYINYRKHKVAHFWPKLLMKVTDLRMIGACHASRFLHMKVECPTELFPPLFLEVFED
Sequence of human Thyroid hormone Receptor alpha (TRa), THRA (gene 7067) (P10827 whole entry, looked up, the tested form may be a part): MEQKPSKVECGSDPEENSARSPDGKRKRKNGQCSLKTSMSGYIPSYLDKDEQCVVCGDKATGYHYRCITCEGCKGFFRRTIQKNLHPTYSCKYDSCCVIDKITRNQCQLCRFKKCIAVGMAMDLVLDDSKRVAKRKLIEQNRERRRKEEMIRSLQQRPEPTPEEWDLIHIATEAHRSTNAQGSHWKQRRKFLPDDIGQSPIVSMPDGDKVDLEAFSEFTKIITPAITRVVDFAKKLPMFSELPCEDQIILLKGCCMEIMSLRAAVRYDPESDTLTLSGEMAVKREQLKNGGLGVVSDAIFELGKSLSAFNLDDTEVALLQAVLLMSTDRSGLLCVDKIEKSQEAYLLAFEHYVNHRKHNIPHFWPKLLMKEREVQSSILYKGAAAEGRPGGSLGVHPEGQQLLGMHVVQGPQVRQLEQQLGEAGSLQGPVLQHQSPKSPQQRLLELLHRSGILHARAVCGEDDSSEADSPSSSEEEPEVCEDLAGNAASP
Sequence of human Thyroid hormone Receptor beta (TRb), THRB (gene 7068) (P10828 whole entry, looked up, the tested form may be a part): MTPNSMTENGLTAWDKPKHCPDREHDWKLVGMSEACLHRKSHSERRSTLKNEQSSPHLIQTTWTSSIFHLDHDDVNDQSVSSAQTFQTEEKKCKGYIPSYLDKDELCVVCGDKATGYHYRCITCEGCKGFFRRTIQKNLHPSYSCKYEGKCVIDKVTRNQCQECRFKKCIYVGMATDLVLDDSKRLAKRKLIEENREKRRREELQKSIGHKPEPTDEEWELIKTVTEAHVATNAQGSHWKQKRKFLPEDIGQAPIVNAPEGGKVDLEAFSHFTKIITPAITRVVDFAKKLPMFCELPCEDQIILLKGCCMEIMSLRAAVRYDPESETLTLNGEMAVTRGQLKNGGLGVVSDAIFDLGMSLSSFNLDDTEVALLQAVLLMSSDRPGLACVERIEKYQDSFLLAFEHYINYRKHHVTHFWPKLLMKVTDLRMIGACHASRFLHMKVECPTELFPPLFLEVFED
Sequence of frog Thyroid hormone Receptor alpha (TRa), thra-a (gene 397942) (P15204 whole entry, looked up, the tested form may be a part): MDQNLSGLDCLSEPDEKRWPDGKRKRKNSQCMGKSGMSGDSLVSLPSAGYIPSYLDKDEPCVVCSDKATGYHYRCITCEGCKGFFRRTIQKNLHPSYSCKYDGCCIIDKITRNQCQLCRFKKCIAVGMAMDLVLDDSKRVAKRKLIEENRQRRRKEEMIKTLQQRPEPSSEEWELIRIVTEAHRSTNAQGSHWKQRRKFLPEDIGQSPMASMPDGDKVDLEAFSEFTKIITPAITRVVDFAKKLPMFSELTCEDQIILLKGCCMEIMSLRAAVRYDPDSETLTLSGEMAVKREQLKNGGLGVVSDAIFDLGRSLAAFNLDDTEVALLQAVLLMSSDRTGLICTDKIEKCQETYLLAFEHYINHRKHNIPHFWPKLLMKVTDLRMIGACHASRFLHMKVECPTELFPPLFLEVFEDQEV
Sequence of PGR (gene 5241) (P06401 whole entry, looked up, the tested form may be a part): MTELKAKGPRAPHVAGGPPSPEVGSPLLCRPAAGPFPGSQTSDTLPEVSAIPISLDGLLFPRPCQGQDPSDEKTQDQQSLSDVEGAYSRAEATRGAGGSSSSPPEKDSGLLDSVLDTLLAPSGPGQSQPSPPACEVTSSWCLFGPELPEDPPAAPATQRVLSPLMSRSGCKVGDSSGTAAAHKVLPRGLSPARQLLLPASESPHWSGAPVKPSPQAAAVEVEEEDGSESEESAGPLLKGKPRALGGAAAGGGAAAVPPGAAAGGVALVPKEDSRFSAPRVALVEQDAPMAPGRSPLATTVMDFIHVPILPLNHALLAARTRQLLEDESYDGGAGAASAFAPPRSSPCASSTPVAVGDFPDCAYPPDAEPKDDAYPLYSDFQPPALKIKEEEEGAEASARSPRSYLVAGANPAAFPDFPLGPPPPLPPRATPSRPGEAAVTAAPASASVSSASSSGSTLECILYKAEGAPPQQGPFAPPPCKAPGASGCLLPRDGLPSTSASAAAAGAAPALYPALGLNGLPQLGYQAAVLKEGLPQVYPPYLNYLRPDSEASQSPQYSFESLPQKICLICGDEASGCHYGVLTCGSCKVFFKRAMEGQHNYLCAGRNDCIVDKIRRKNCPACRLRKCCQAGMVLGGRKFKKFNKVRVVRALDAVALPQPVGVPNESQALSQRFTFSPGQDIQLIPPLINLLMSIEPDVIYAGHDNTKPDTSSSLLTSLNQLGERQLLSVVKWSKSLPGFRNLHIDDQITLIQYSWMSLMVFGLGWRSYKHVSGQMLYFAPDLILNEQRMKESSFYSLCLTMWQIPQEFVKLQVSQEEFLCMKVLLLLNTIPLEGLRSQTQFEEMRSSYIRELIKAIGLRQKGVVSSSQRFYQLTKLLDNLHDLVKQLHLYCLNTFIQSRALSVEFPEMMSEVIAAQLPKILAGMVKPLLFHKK

CC1(C)CCC(=Cc2ccc(Cl)cc2)C1(O)Cn1cncn1 (centres undefined)
not listed: [12]
inactive: all other assays above

CCNP(=S)(OC)O/C(C)=C/C(=O)OC(C)C (centres undefined)
inactive: [12]

N#Cc1c[nH]cc1-c1cccc2c1OC(F)(F)O2
inactive: [1] | [2] | [4] | [12] | [7] | [8] | [11]
active: [1] 100 µM | [2] 100 µM | [3] 100 µM and 60.7 µM | PGR (gene 5241) [6] 2.42 µM | PGR (gene 5241) [10] 7.11 µM

OC(c1ccc(Cl)cc1)(c1ccc(Cl)cc1)C(Cl)(Cl)Cl
active: [12] 30.2 µM

CCOC(=O)C(C)OC(=O)c1cc(Oc2ccc(C(F)(F)F)cc2Cl)ccc1[N+](=O)[O-] (centres undefined)
inactive: [12]

CCCCOCN(C(=O)CCl)c1c(CC)cccc1CC
inactive: [12]

CCOc1nc(F)cc2nc(S(=O)(=O)Nc3c(Cl)cccc3Cl)nn12
inactive: [12]

CC1(C)C(C=C(Cl)Cl)C1C(=O)OC(C#N)c1cccc(Oc2ccccc2)c1 (centres undefined)
inactive: [1] | [2] | [3] | [4] | [12]

CCN(CC)C(=O)C(C)Oc1cccc2ccccc12 (centres undefined)
active: PGR (gene 5241) [6] 28.4 µM
not listed: PGR (gene 5241) [5] | PGR (gene 5241) [9] | [11]
inactive: all other assays above

CC1(C)C(C(=O)OC(C#N)c2cccc(Oc3ccccc3)c2)C1(C)C (centres undefined)
inactive: [12]

CCOP(=S)(OCC)Oc1nc(Cl)n(C(C)C)n1
inactive: [12]
